# Screening results: PubChem, National Center for Advancing Translational Sciences (NCATS)
# ELG1 DNA repair – blocks ELG1-dependent DNA repair in HEK293T cells; HEK293T ELG1-luciferase reporter, luminescence, 16 h; DNA damage induced by 5-fluorouridine; Potency, µM (doses to about 46.1 µM), usual class: inhibitors; 2.3% of 330,000 active; AID 504467; also: nearly all actives have a fitted effect of over 55% in size
#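 DMSO vehicle served as the neutral condition. Each well held 2,000 cells given 5-fluorouridine plus compound; after 16 hr at 37 °C/5% CO2, ONE-Glo was added and luciferase measured 30 min later.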
# Rab9 promoter act – activators of Rab9 promoter; 2.8% of 320,000 active; Huh7 Rab9 promoter-luciferase reporter, luminescence, 24 h; Potency, µM (top dose mostly 9.22 µM), most hits filed as activators; also: nearly all actives have a fitted effect of over 60% in size
#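 Quantitative HTS format; Huh7 Rab9-luciferase reporter cells (1500/well) receive compound 2 h post-plating, incubate 24 h at 37 °C, then get luciferase reagent for 10 min before luminescence reading.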
# ELG1 genotoxic – genotoxicity induction in ELG1-luciferase HEK293T cells. HEK293T ELG1-luciferase reporter, luminescence, 16 h. 1.3% of 330,000 active. Potency, µM (titrated, usually from 46 µM), most hits filed as activators; also: nearly all actives have a fitted effect of over 60% in size
#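 HEK293T cells expressing luciferase-tagged ELG1 were exposed to compound or DMSO vehicle for 16 hr at 37 °C and 5% CO2. Luciferase activity was then measured with ONE-Glo after 30 min at room temperature.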
# NPC1 promoter act – activates the NPC1 promoter | Potency, µM (series often up to 9.22 µM), actives largely listed as activators | Huh7 NPC1 promoter luciferase reporter, 24 h | AID 485313 | 2.4% of 320,000 active; also: nearly all actives have a fitted effect of over 60% in size
#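 Cells: Huh7 expressing luciferase under the NPC1 promoter, 1500/well. Seeded 2 h, compound added, incubated 24 h at 37 °C. Luciferase reagent, 10 min ambient, then luminescence.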
# SMN2 splice enh – enhancers of SMN2 splice variant expression; HEK293 SMN2-luciferase splicing reporter, luminescence, 30-36 h; Potency, µM (top dose mostly 46.1 µM), actives largely listed as activators; 2.8% of 210,000 active; AID 1458; also: nearly all actives have a fitted effect of over 55% in size
#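 HEK293 cells carry an SMN2 minigene-luciferase reporter in which exon 7 inclusion puts luciferase in frame. Cells were seeded at 2000 cells/well, attached for 10-12 hours, then exposed to compounds for 30-36 hours at 37C before ONE-Glo luminescence.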
# FLuc counter – counter-screen for miR-21 project: firefly luciferase inhibitors or activators; purified FLuc, Km substrates, luminescence inhibition; Potency, µM (series often up to 57.5 µM), usual class: inhibitors; 6.9% of 360,000 active; also: nearly all actives have a fitted effect of over 55% in size
# Target sequence (P08659 whole entry, looked up): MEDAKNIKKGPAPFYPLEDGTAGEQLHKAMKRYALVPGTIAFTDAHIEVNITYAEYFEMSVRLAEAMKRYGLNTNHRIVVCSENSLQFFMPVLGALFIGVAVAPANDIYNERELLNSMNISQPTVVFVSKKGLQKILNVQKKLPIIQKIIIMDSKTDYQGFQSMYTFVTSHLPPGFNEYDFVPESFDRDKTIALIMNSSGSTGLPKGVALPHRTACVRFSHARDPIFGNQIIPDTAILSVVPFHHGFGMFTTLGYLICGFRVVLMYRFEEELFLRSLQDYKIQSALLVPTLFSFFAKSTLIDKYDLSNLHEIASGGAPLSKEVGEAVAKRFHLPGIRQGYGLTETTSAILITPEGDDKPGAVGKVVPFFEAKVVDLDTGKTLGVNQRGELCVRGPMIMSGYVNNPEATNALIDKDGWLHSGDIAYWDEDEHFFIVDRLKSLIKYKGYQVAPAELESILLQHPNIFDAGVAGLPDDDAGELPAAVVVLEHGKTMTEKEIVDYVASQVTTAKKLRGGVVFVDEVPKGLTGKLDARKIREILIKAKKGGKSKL
#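 Purified P. pyralis luciferase (10nM final) with 10uM D-luciferin and 10uM ATP (Km levels) in 50mM Tris acetate pH 7.5, 10mM Mg acetate, 0.01% Tween-20, 0.05% BSA; qHTS 6-point titration, ~60 µM downward; luminescence read.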
# Numbers stand for hits; i = inactive; ? = inconclusive; nt = no result shown. The list is not random: actives were taken first. Their share in the collection is about 9.3%. Calls follow the shape of the dose curve; as a rule, active = well fitted curve in the direction sought with a large enough effect; inconclusive = small, poorly fitted or top-dose-only effect, or another doubt; inactive = no such curve, though single readings can be large; an effect the other way counts as inactive or inconclusive.
SMILES,ELG1 DNA repair,Rab9 promoter act,ELG1 genotoxic,NPC1 promoter act,SMN2 splice enh,FLuc counter
CN=Cc1sc2ccccc2c1O,?,i,i,i,i,i
O=C(NC1CC1)c1ccc(Cn2c(SCc3ccc(F)cc3)nc3cccnc32)cc1,nt,nt,nt,nt,nt,1.7µM
Cc1cc(C)n2nc(SCC(=O)NC(=O)c3ccccc3)nc2n1,i,nt,i,nt,nt,nt
COc1ccc(Br)c(C(=O)NNC(=O)c2ccc(NS(=O)(=O)c3cccs3)cc2)c1,i,i,i,i,nt,i
CCCCN(C)C(=O)Cn1c(C2CC(=O)N(c3ccc(C)cc3)C2)nc2ccccc21 (configuration not stated),nt,nt,nt,nt,nt,i
CCC(=O)N1c2ccccc2C(N(C(C)=O)c2ccccc2)CC1C (configuration not stated),?,i,?,i,5.6µM,i
O=C(CCN1CCN(CCO)CC1)Nc1ccc(C2CCCC2)cc1,i,i,i,i,i,i
C/C(=N\Nc1ccc(Cl)cc1)c1ccccn1,?,?,21µM,i,14µM,11µM
Cc1ccccc1CN1CCN(S(=O)(=O)c2cccs2)CC1,i,i,i,i,i,i
CO/N=C/C(=N\Nc1cc(OC)cc(OC)c1)C(=O)c1ccccc1,?,i,i,i,i,i
C=CCc1cccc(/C=N/NC(=O)c2ccc3nc[nH]c3c2)c1O,?,i,?,i,nt,17µM
O=C(O)CC12CC3CC(C1)CC(n1ncc(N4CCC5(CC4)OCCO5)c(Cl)c1=O)(C3)C2,23µM,i,i,i,nt,i
Cc1nc2ccccc2c(=O)n1-c1ccc(NC(=O)c2cccc([N+](=O)[O-])c2)cc1,nt,nt,nt,nt,nt,i
COC(=O)c1ccc(C2=NOC(C)(c3nnc(Cc4ccccc4)o3)C2)cc1 (configuration not stated),?,i,i,i,nt,i
CCCCNC(=O)C1CCN(S(=O)(=O)c2cc(Br)cc3c2N(C(=O)CC)CC3)CC1,nt,nt,nt,nt,i,i
CCOc1ccc(S(=O)(=O)NCC(c2ccco2)S(=O)(=O)c2ccc(F)cc2)cc1 (configuration not stated),nt,nt,nt,nt,nt,i
CC(=O)c1ccc(OC(=O)c2c(-c3ccccc3Cl)noc2C)cc1,nt,nt,nt,nt,i,i
O=C(CSc1nc2nc3c(cc2c(=O)n1-c1ccccc1)CCCC3)Nc1cccc2ccccc12,?,i,i,i,i,i
CCOC(=O)N1CCN(C(=O)COc2cccc3c2CCN(CC)C3=O)CC1,i,i,i,i,i,i
Cc1ccc(C)c(Cn2c3ccccc3c3cnn(CC(=O)NCCCN4CCCCC4)c(=O)c32)c1,i,i,i,i,nt,i
CCc1ccc(NC(=O)c2ccccc2NC(=O)C2CCCO2)cc1 (configuration not stated),?,3.55µM,11.6µM,3.55µM,12.6µM,16.9µM
Cc1ccc(C(=O)Nc2nc(-c3cccnc3)cs2)o1,i,i,i,i,i,21µM
Cc1c(/C=N/NC(=O)c2cccnc2)c2ccccc2n1Cc1ccccc1,?,i,i,i,i,i
O=C(c1cc(S(=O)(=O)N2CCOCC2)ccc1Cl)N1CCc2ccccc2C1,i,i,i,i,nt,i
COc1ccc(-c2noc(CC(=O)N(C)c3ccccc3F)n2)cc1,nt,nt,nt,nt,nt,i
SMILES,ELG1 DNA repair,Rab9 promoter act,ELG1 genotoxic,NPC1 promoter act,SMN2 splice enh,FLuc counter
COc1ccc(-n2nc(C(=O)NCC(=O)N3CC(C)CC(C)C3)c3ccccc3c2=O)cc1 (configuration not stated),13µM,i,i,i,nt,19µM
CC(C)(C)C(=O)N1CCN(c2nc3ccc(Br)cc3s2)CC1,?,?,i,?,nt,?
CCOC(=O)c1ccc(NC(=O)COc2cccc3c(=O)n(C)ccc23)cc1,nt,nt,nt,nt,nt,i
O=[N+]([O-])c1ccc(C(c2sc3nc(-c4ccco4)nn3c2O)N2CCN(c3cccc(Cl)c3)CC2)cc1 (configuration not stated),nt,nt,nt,nt,nt,19µM
Cc1cc(C)n(CC(=O)N/N=C/c2ccc([N+](=O)[O-])s2)n1,15µM,i,i,i,i,i
O=C(NCC(c1cccs1)N1CCOCC1)C1CCN(S(=O)(=O)c2ccccc2C(F)(F)F)CC1 (configuration not stated),i,i,i,i,nt,i
COc1cc(C(=O)OCC(=O)c2cc(C)n(CC3CCCO3)c2C)cc(OC)c1C (configuration not stated),i,i,i,i,nt,17µM
Cc1ccc(N=C2NC(=O)/C(=C\c3ccco3)S2)cc1,?,?,?,?,i,17µM
Cc1cc(-c2nnc(SCC(=O)Nc3ccccc3C)n2N)n[nH]1,i,i,i,i,nt,i
